From the supplement of paper PMC10646978
± gives the standard deviation.

How the values were obtained:
Details in all cases: modulator concentration 10 µM
[1] = test system: RAW-Dual (murine macrophage reporter line); experiment: NF-kB reporter (SEAP) activity fold change vs agonist alone; higher = enhanced NF-kB activity
In short: (§1)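 Compound reached 10 μM final in each well by pin transfer, onto RAW-Dual murine macrophage reporter cells seeded at 50 000 per well in 384-well plates. After 1 hour at 37 °C, the cells were stimulated overnight with a PRR agonist. SEAP in the supernatant was read with QUANTI-Blue at 620 nm absorbance for NF-κB, and Lucia luciferase was read with QUANTI-Luc luminescence for IRF. Each signal was turned into fold change against the mean agonist-only control on the same plate, and two replicate plates were averaged with propagated errors.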

[2] = test system: RAW-Dual (murine macrophage reporter line); experiment: IRF reporter (Lucia luciferase) activity fold change vs agonist alone; higher = enhanced IRF activity
In short: as §1

[3] = test system: RAW-Dual (murine macrophage reporter line); experiment: viability score (confluency relative to resting cells, overnight) (fraction); higher = more viable, active = viable (0.7 or more)
In short: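 In 384-well plates, RAW-Dual macrophages received compound at a final 10 μM overnight. Two confluency masks were then made with IncuCyte software from IncuCyte images of all imaged wells. The viability score is defined as confluency relative to resting cells. Passing the cutoff required both masks to lie above 70% of resting cells.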

[4] = agonist: CpG ODN 1826 0.5 ug/mL

Row | Structure (SMILES) | NF-kB reporter [1, 4] | NF-kB reporter ([1]; agonist: LPS 0.1 ug/mL) | NF-kB reporter ([1]; agonist: MPLA […]) | IRF reporter ([2]; agonist: 3'3'-cGAMP 10 ug/mL) | IRF reporter ([2]; agonist: LPS 0.1 ug/mL) | IRF reporter ([2]; agonist: MPLA […]) | viability score [3]
1 | CSCCC(NC(C)=O)C(=O)N1CCC(n2c(C)nc3ccccc32)C1 (centres undefined) | 1.07 ± 0.063 | 0.96 ± 0.074 | 0.952 ± 0.025 | 0.98 ± 0.04 | 0.968 ± 0.086 | 0.957 ± 0.25 | 1 (active)
2 | CC[C@@H]1C(=O)N(C)c2cnc(Nc3ccc(C(=O)N[C@H]4CC[C@H](N5CCN(CC6CC6)CC5)CC4)cc3OC)nc2N1C(C)C | 0.553 ± 0.077 | 1.22 ± 0.31 | 4.21 ± 0.23 | 0.0547 ± 0.0068 | 0.0624 ± 0.0084 | 0.138 ± 0.012 | 0.018 (inactive)
3 | Cc1nc2c(ccc3ccccc32)c(O)c1CN1CCCC1 | 0.283 ± 0.029 | 0.968 ± 0.076 | 0.95 ± 0.044 | 0.882 ± 0.073 | 1.06 ± 0.11 | 0.808 ± 0.17 | 1 (active)
4 | O=C(O)c1cccnc1C(=O)O | 1.03 ± 0.087 | 1.04 ± 0.07 | 0.971 ± 0.022 | 0.941 ± 0.052 | 0.981 ± 0.12 | 0.867 ± 0.07 | 1 (active)
5 | O=C1CCCN1c1ccc(Cn2cc(-c3nc(-c4ccc(F)cc4)no3)ccc2=O)cc1 | 0.981 ± 0.15 | 1.06 ± 0.086 | 1.01 ± 0.086 | 1.02 ± 0.053 | 1.04 ± 0.066 | 1.16 ± 0.15 | 1.01 (active)
6 | Cn1c(=O)c2c(ncn2CC(=O)O)n(C)c1=O [Prestw-1507] | 0.918 ± 0.25 | 1.19 ± 0.12 | 1.04 ± 0.086 | 0.945 ± 0.053 | 0.96 ± 0.099 | 1.17 ± 0.15 | 0.992 (active)
7 | NCCCS(=O)(=O)O | 0.883 ± 0.069 | 1 ± 0.072 | 0.98 ± 0.024 | 1.06 ± 0.058 | 0.978 ± 0.039 | 0.891 ± 0.12 | 0.998 (active)
8 | NCCCC[C@H](N[C@@H](CCc1ccccc1)C(=O)O)C(=O)N1CCC[C@H]1C(=O)O | 1.01 ± 0.076 | 0.997 ± 0.097 | 0.97 ± 0.033 | 1.26 ± 0.25 | 0.999 ± 0.049 | 1.07 ± 0.17 | 0.996 (active)
9 | Oc1ccc(/C=C/c2cc(O)cc(O)c2)cc1 | 1.06 ± 0.16 | 1.23 ± 0.28 | 1.11 ± 0.084 | 0.695 ± 0.041 | 0.845 ± 0.13 | 0.798 ± 0.12 | 0.982 (active)
10 | Cc1ccc(S(=O)(=O)NC(=O)NN2CC3CCCC3C2)cc1 (centres undefined) | 1.22 ± 0.17 | 1.17 ± 0.48 | 0.973 ± 0.061 | 0.901 ± 0.082 | 1.23 ± 0.46 | 1.14 ± 0.088 | 0.987 (active)
11 | CCc1nc(N)nc(N)c1-c1ccc(Cl)cc1 | 1.23 ± 0.11 | 1.07 ± 0.054 | 1.03 ± 0.054 | 0.941 ± 0.052 | 0.974 ± 0.07 | 0.865 ± 0.075 | 0.964 (active)
12 | CC(C)Oc1ccc(C(=O)N2CCC(c3ccccc3)S(=O)(=O)CC2)cc1 (centres undefined) | 0.906 ± 0.061 | 1.07 ± 0.098 | 0.876 ± 0.049 | 0.928 ± 0.049 | 1.13 ± 0.069 | 1.09 ± 0.092 | 0.992 (active)
